The results in this text go back to the OligoGym collection.
Note: reference of the scale not given here.

The first test deals with NT5C3L. The test is described as follows: pooled miR-30 sensor sort-seq; sequence = guide strand. To be noted: shRNA.
In turn, TGGAACACTTTCATCTGTCGGA had a sensor-assay potency score (higher = more potent) of -0.0202.
Same read-out and setting: next, TTGCATTGGACTCTCTAACCAC: -0.0742.
In turn, AAACTTCTGAATCTTCTGCTGA showed a sensor-assay potency score (higher = more potent) of -0.000526.
The same measure, in the same setting: next, ATTGGACTCTCTAACCACCTGG: 0.547.
On the same count and under the same terms, next, TAGAGCACTGACATGCTGTGGT: 0.517.

The next test addresses NTHL1. Described as above. As to conditions: shRNA.
Regarding TTTTTGTTCCTCATGGCACGGA, the sensor-assay potency score (higher = more potent) came out at 0.281.
Turning to TTGGTTGCCTTCTTGGTCCACC, the sensor-assay potency score (higher = more potent) is -0.633.
TAGATGAGCTTGCCCAGCGTGG came in with a sensor-assay potency score (higher = more potent) of -1.11.
Still for that read-out and setting: in the case of TTGACCAGCTGTTGCTGCCAGT it was -1.05; in that of TTGATGTATTTCACCTTGCTCC, -0.737; in that of TCATCTGTCTGCAGGATGCTGT, -0.751.
Still for that read-out and setting: next, TTCTTGGTCCACCTCAGCCTGT: -1.58; ATGTATTTCACCTTGCTCCTCC: 0.0621; TATTTCACCTTGCTCCTCCAGA: -0.193.
Still for that read-out and setting: in the case of TTTTCCTCGCTTCTGCTGCAGC it was -0.814; in that of ATCAGTGACAGCAGCACCTGGT, -0.43.
Regarding TTCTGTGCACATGCGTGTCCAC, the sensor-assay potency score (higher = more potent) was -0.487.

In a further test the target is NTM. The description is as above. To be noted: shRNA.
In turn, TTGGCTTCTGAAATGTATGGTG registered a sensor-assay potency score (higher = more potent) of 0.211.
On the same count and under the same terms, in the case of TCTGTCTGCACCGAGCAGGTGT it was -0.506.
Still for that read-out and setting: in the case of TTGTCTGTCTGCACCGAGCAGG it was -0.782.
On the same count and under the same terms, in the case of TTCTTTCCTTCAATCAGTCTTT it was -0.442; in that of TTTGTCATCCTTGTACCACTGG, 0.733.
Consider TTGAAGAAGATGAGTTTTGAGA, for which the sensor-assay potency score (higher = more potent) is -0.515.
Same read-out and setting: in the case of TTGCACAATGAGGTGGACCCTA it was -0.498; in that of AATCAGTCTTTTGTCATCCTTG, -0.561; in that of TTGCTCAGAAGGACCACGCGAG, -0.271.

A further test addresses NTRK2. The description is as above. As to conditions: shRNA.
As for TTTCCTAGACAAACTCGTCAGT, the sensor-assay potency score (higher = more potent) was -0.24.
Turning to TTGTTTGACAGCTGGTACCAGG, the sensor-assay potency score (higher = more potent) was -0.771.
On the same count and under the same terms, in the case of TTGATGTGCTGAACAAATGTGT it was 0.264; in that of TTGCCTTTCACAGTGAATGGAA, 0.0334.
The same measure, in the same setting: next, TTTAGTACAGATGTATTTGGAC: -0.241.
In the case of TTCAACATCATCTTCGTTGATG, the sensor-assay potency score (higher = more potent) was -0.198.
The same measure, in the same setting: in the case of TTTATCAGTGACGTCTGTGGAA it was -0.0514.
The sequence TATGAAACAAAACAAAACCTTT gave a sensor-assay potency score (higher = more potent) of -1.09.
Sequence TATAGAACCACTGAAGCGCTGG yielded a sensor-assay potency score (higher = more potent) of 0.358.
Sequence TATTAGGAACCGGATCACCTGC gave a sensor-assay potency score (higher = more potent) of -1.01.
TCGTTGATGATTTCTAACCTTT displayed a sensor-assay potency score (higher = more potent) of -0.793.
Consider TTCACTGCCACCAAGATCTTGT, for which the sensor-assay potency score (higher = more potent) was found to be 0.258.
